Source: PubChem BioAssay (NCI)
Values joined by “and” are separate entries in the source; they are usually repeats but may differ in a detail not shown here. Equal entries are not always repeated. About 83,000 compounds went through this panel and 20% of them were active in at least one assay; those are over-represented in the sample as a whole.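 Percent growth is the endpoint: 0 to 100 indicates growth inhibition (40 means 60% inhibition), 0 means no net growth, and negative values indicate cell death.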 Unmarked numbers belong to inactive results. Active and inactive are the calls of the source. The calls were made as follows: active = growth percent below 10; inactive = the rest.

Tested on: HL-60(TB) leukemia
Assay: NCI-60 one-dose screen, 48 h (100 = growth as untreated, 0 = no growth, -100 = all killed)
Conditions: 10 µM unless noted

| SMILES | growth |
| --- | --- |
| COc1ccc2nc(NCCCNCCO)c3sc4ccc(F)cc4c(=O)c3c2c1 | 25% |
| c1cc2ccc1CNCCN1CCNCc3ccc(cc3)Oc3ccc(cc3)CNCCN(CCNCc3ccc(cc3)O2)CCNCc2ccc(cc2)Oc2ccc(cc2)CNCC1 | -57.4% (active) |
| CC(C)NCCCCCNc1cc(O)cc2cccnc12 | -43.6% (active) |
| O=C(NCCc1ccccc1)/C(=C\c1ccc(Cl)cc1Cl)NC(=O)c1ccccc1 | 112% |
| C=C1CCC[C@]2(C)CCC[C@H](C)[C@@H](OC(C)=O)[C@@H]3OC(=O)C(=C)[C@@H]3C[C@H]1O2 | 41.8% |
| CCCN1CCN(c2ccc3nc(-c4ccc5nc(-c6ccc(C(F)(F)F)cc6)[nH]c5c4)[nH]c3c2)CC1 | -40.7% (active) |
| Nc1nc(SCC#CCCl)c2[nH]cnc2n1 | 11% |
| COc1ccc(C(O)c2cc3c(N)c(C(=O)Nc4ccccc4)sc3nc2C)cc1 (stereo unspecified) | -68.5% (active) |
| CS(=O)(=O)c1ccc(C(=O)N/N=C/c2ccccc2O)cc1 | 6.35% (active) |
| CCN(CC)CCNC(=O)c1cn2ncnc(Oc3ccc(NC(=O)Nc4ccc(Cl)c(C(F)(F)F)c4)cc3)c2c1C | -40.8% (active) |
| Cc1ccc(S(=O)(=O)Nc2ccc3cc([N+](=O)[O-])ccc3c2[N+](=O)[O-])cc1 | 83.3% and 31% |
| O=S(=O)(Nc1ccc(Cl)cc1)c1ccc(-c2cnc(C3CC3)o2)cc1 | -36.7% (active) |
| CCCCCCCCCCCCCCCCCCOP(=O)([O-])OC1CC[N+](C)(C)CC1 | -22.6% (active) and -37.1% (active) |
| COC(=O)/C=C1/SC(=Nc2cccc(OC)c2)N(CCc2c[nH]c3ccc(O)cc23)C1=O | 59.8% |
| CN(C)CCCOc1ccc(OCCCN(C)C)c2c1C(=O)c1ccccc1C2=O | 5.97% (active) |
| Nc1ncnc2c1ncn2C1OC(CO)C(O)C1O (stereo unspecified) | 65.5% and 84.5% and 105% |
| COc1ccc(C2c3sc4c(F)cccc4c3Oc3nc[nH]c(=O)c32)cc1 (stereo unspecified) | -44.6% (active) |
| CC(C)[C@@]12C[C@@H](OC(=O)C3CO3)[C@@](C)(O1)[C@@H]1CC[C@@H](C)[C@H]1[C@@H]2OC(=O)/C=C/c1ccccc1 (stereo partly specified) | 93.3% |

| SMILES | growth |
| --- | --- |
| COc1ccc2cc(/C=C3\N=C(c4cc(OC)c(OC)c(OC)c4)OC3=O)c(OC)nc2c1 | 95.3% |
| Cc1ccc(-n2c(-c3cc4c([nH]c5ccccc54)c(-c4cccc(O)c4)n3)n[nH]c2=S)cc1 | 2.59% (active) |
| CCCCCCCCCCCCCCCc1cc(O)ccc1N | -45.5% (active) and -6.54% (active) |
| COc1ccc2nc(C)cc(Nc3ccc(Cl)cc3)c2c1 | 95.6% |
| CC/C=C\C[C@H](O)C/C=C1/C(=O)C=C[C@@H]1C/C=C\CCCC(=O)N(C)C | 0.857% (active) |
| COc1ccc(NC(=O)C2c3ccccc3C(=O)N(CC(C)C)C2c2cccs2)cc1 (stereo unspecified) | 90% |
| CN(C)Cc1ccc(NC(=O)c2cncc(C#Cc3cnc(N)c4ncccc34)c2)cc1F | 83.7% |
| COc1cc(C(=O)/C=C/c2c(C)n([O-])c3ccc(C(F)(F)F)cc3[n+]2=O)cc(OC)c1OC | 69% |
| CC(C)OC(=O)N1CCOCC1 | 116% |
| COCCNC(=O)c1ccc(-c2nc3ccc4[nH]ncc4c3c3c2CCCC3)cc1 | 11.4% |
| C=CCc1cc(C(C)=O)cc(OC)c1O | 71.1% |
| COc1ccc(-n2c(-c3ccccc3)c(-c3ccccc3)c3c(SCC(=O)N/N=C/c4ccc(Cl)cc4)ncnc32)cc1 | 103% |
| Cc1cc(C(C)(C)c2cc(C)c(O)c(CN(C)C)c2)cc(CN(C)C)c1O | 81.1% |
| COc1ccc(/C(C)=C(\c2ccc(Cl)cc2)c2ccc(OCCN3CCCCC3)cc2)cc1F | -14% (active) |
| CC(C)Cn1cnc2c3ccccc3nc(NCn3nc(-c4cc(Cl)cc(Cl)c4Cl)oc3=S)c21 | 43.8% |
| CCCCCCCCOc1ccc(/C=N/Nc2cc(C)nc3ccc(Cl)cc23)cc1 | 13.5% |
| O=C1Nc2ccccc2/C1=C\c1c(-c2ccc(F)cc2)nc2ccccn12 | 70.3% |
| CCN(CC)CCOc1ccc2c(c1)C(=O)c1cc(OCCN(CC)CC)ccc1-2 | 94.2% and 36.5% |
